The entries come from a sample that favours hits as a whole.
Pf Dd2 growth: blocks in vitro growth of P. falciparum Dd2; AID 1347417; P. falciparum Dd2 growth, SYBR Green, 72 h; hit rate 4.3% among 120,000; Potency, µM (highest dose often 28.9 µM), without a hit: at the highest dose activity, negative = inhibition, hits mostly inhibitors; active = well fitted inhibition curve with a large enough effect;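 also: plate controls were DMSO vehicle for no effect and reference drug for full effect; nearly all actives have a fitted effect of over 65% in size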
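Infected erythrocytes (Dd2, 0.3% parasitemia, 2.5% hematocrit final) are added to compound in RPMI-1640/Albumax II medium, grown 72 h at 37C in low oxygen, then lysed with saponin/Triton-X containing SYBR Green and read by fluorescence.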
Starred values were filed as active, the others as inactive; ! = a repeat was not active; [ ] = dose if it differs, or a comment. Potency is read from the fitted curve at half-maximal effect.

For COc1ccc(CN2CCN3C(=O)N(Cc4ccc(OC)cc4)C[C@H]3C2)cc1 the results were Pf Dd2 growth -6%[44.1 µM].
COc1ccccc1Nc1cc(C(=O)NC2CCCC2)c2ccccc2n1 was read as Pf Dd2 growth 17%.
For COc1cccc(CC(=O)N2CCC3(CC2)OC(=O)N(Cc2csc(C)n2)C3(C)c2ccccc2)c1 (stereo not drawn) the results were Pf Dd2 growth 4µM*.
For Cc1ccccc1-c1nc2cc3c(cc2cc1CN1CCC[C@H]1CO)OCO3 the results were Pf Dd2 growth -14%.
For O=C(NCc1ccc(F)cc1)N1CCCC(Cn2cnc3cccnc32)C1 (stereo not drawn) the results were Pf Dd2 growth -2%.
Screening CC(C)NC(=O)C[C@@H]1CCNC[C@@H]1Cc1cc(-c2ccccc2)on1 returned Pf Dd2 growth inactive.
`COc1ccccc1C(=O)N1CCC2(CC1)N(C)C(=O)CS2(=O)=O` gave Pf Dd2 growth 1%.
CC(=O)N1c2ccc(S(=O)(=O)NCc3ccccc3Cl)cc2CC1C (stereo not drawn) was read as Pf Dd2 growth 66%.
Screening CC(=O)c1ccc(NC(=O)c2cc(S(=O)(=O)N3CCCCCC3)cn2C)cc1 returned Pf Dd2 growth 8%.
CC(C)CCN1CCC(N2CCN(C(=O)c3ccc(F)cc3F)CC2)C1=O (stereo not drawn) was read as Pf Dd2 growth -1%.
Screening CCOC(=O)c1ccc(N2C(=O)c3[nH]nc(-c4ccc(C)cc4)c3C2c2ccc(O)c(OCC)c2)cc1 (stereo not drawn) returned Pf Dd2 growth 7.1µM*.
O=C1NCCOCCCN(C(=O)C2CCCC2)[C@H]2CCCC[C@@H]12 was read as Pf Dd2 growth -22%.
For O=C([C@@H]1C[C@H](F)CN1S(=O)(=O)Cc1ccccc1)N1CCc2ccccc2C1 the results were Pf Dd2 growth -21%.
`Cn1ncc2c(C(=O)NCc3cccnc3)cc(-c3ccc(Cl)cc3Cl)nc21` gave Pf Dd2 growth inactive.
Cc1ccc(Cn2c(C(=O)O)c(CNCc3ccc(OC(C)C)cc3)c3ccc(C)cc32)cc1 was read as Pf Dd2 growth 11µM*.
For CN(C)c1nccnc1OC1CCN(C(=O)c2ccn[nH]2)C1 (stereo not drawn) the results were Pf Dd2 growth -12%.
For CC(C)C[C@@H]1N[C@H](C(=O)NCC2CC2)Cc2cn(Cc3cccnc3)c3cccc1c23 the results were Pf Dd2 growth -38%[44.1 µM].
Screening COc1ccc(C(=O)NCC2Cn3cccc3C(=O)N2Cc2ccccc2)cn1 (stereo not drawn) returned Pf Dd2 growth -25%.
`COc1ccc2nc3sc(C(=O)Nc4ccccc4F)cc3cc2c1` gave Pf Dd2 growth 9%.
Screening O=c1cc(CCn2cccn2)nc(-c2ccc(CN3CCC[C@@H](O)C3)cc2)[nH]1 returned Pf Dd2 growth -12%.
For COc1ccc(N2C(=O)CSC23C(=O)N(Cc2ccccc2F)c2ccccc23)cc1Cl (stereo not drawn) the results were Pf Dd2 growth inactive.
`COc1ccc(NC(=O)c2ccc3c(c2)N(Cc2cccc(Cl)c2)C(=O)c2ccccc2S3(=O)=O)cc1Cl` gave Pf Dd2 growth 7.9µM*.
O=C(Cc1c(F)cccc1Cl)N1CCc2n[nH]c(=O)n2CC1 was read as Pf Dd2 growth 32%.
`Cn1nc2n(c1=O)CCC(NC(=O)c1c(F)cccc1Cl)CC2` (stereo not drawn) gave Pf Dd2 growth 9%.
COc1cc(N2C(=O)CSC23C(=O)N(Cc2ccc(C)cc2)c2ccccc23)cc(OC)c1OC (stereo not drawn) was read as Pf Dd2 growth -18%.
`COc1ccccc1CC(=O)N1CCCc2ncc(C(=O)Nc3cccc(Cl)c3)cc21` gave Pf Dd2 growth 2.5µM*.
`CN(CC1CCOCC1)C(=O)Cc1ccc(F)cc1` gave Pf Dd2 growth -6%.
Screening O=Cc1cccc(-c2ccccc2F)c1 returned Pf Dd2 growth 2%[76.6 µM].
Screening Cn1cc(C(=O)N2CCC(N(Cc3ccccc3)C3CCOCC3)CC2)cn1 returned Pf Dd2 growth inactive.
`COc1cc(C(=O)N2CCCN(c3cc(-c4ccc(C)c(C)c4)[nH]n3)CC2)cc(OC)c1OC` gave Pf Dd2 growth -7%.
`CN(Cc1cccnc1)c1nc2c(c(=O)[nH]1)CCN(Cc1ccc(Cl)cc1)CC2` gave Pf Dd2 growth -10%[5.79 µM].
`C1CC(C2CCN(C3CNC3)CC2)CN1` (stereo not drawn) gave Pf Dd2 growth -4%.
Cc1cnc(CCNC(=O)NC(C)(C)C)n1Cc1ccccc1 was read as Pf Dd2 growth 4µM*.
`N#Cc1ccc(C(=O)N2CCCCCCNC(=O)[C@@H]3C[C@@H](c4nc(-c5cccnc5)no4)C[C@@H]32)cc1` gave Pf Dd2 growth -15%.
Screening COC(=O)c1ccc(-c2nc(-c3ccc(OC)c(OC)c3)no2)cc1 returned Pf Dd2 growth 59%.
Cc1noc(-c2ccn3c(CNC(=O)c4cccc(Cl)c4)nnc3c2)n1 was read as Pf Dd2 growth inactive.
For COCCNC(=O)[C@@H]1Cc2cn(Cc3cccnc3)c3cccc(c23)[C@H](CC(C)C)N1 the results were Pf Dd2 growth 11µM*.

Assay outcomes (PubChem)
